94 molecules from PubChem BioAssay AID2314 (National Center for Advancing Translational Sciences (NCATS), 2010) can be followed below.

The whole screen tested about 300,000 compounds, of which about 37,000 (12%) were called active. Rule as the data show it: active = max response mostly above about 13% (no sharp cut-off); inactive = mostly below about 14%. The entries come from a sample that favours actives as a whole.

The nature of this assay: Cycloheximide Counterscreen for Small Molecule Inhibitors of Shiga Toxin. Also: read at 38.3 µM for the half of the compounds with a filed dose; 0% is about no effect. The note with it: cell reporter, cycloheximide protein synthesis inhibition counterscreen; hits give high values.
As for `COc1ccc(Cn2c(=S)[nH]c3cc(C(=O)N4CCCCC4)ccc3c2=O)cc1`, the max response was -3.34% (inactive).

Regarding `CCOC(=O)N1CCN(C(=O)C2CCN(S(=O)(=O)c3cc(Cl)ccc3OCC)CC2)CC1`, the max response is 11.3% (inactive).

Regarding `Fc1ccc2c(c1)C(c1cccnc1)=NNC(c1cccs1)=N2`, the max response is 14.7% (inactive).

For the molecule `COc1ccc(Cl)cc1NC(=O)C(C)N1CCc2ccccc21` (centres undefined), the max response is -0.595% (inactive).

Turning to `O=C(Nc1ccccc1)Nc1nc2ccccc2s1`, the max response was 37.9% (active).

For the molecule `COc1ccc(CC(=O)N/N=C/c2cc([N+](=O)[O-])cc(Br)c2O)cc1`, the max response is -2.73% (inactive).

As for `Cn1c2c(c(=O)n(C)c1=O)C(c1cccc([N+](=O)[O-])c1)Nc1ccccc1O2` (centres undefined), the max response is -1.06% (inactive).

In the case of `NC(=O)c1oc2ccccc2c1NC(=O)Cc1ccccc1`, the max response is -2.17% (inactive).

Turning to `COc1ccccc1NC(=O)c1cc(N2C(=O)C3C4CCC(C4)C3C2=O)ccc1Cl` (centres undefined), the max response was 21.1% (inactive).

On to `CN1CCN(CC(=O)Nc2sc3c(c2C#N)CCC(C(C)(C)C)C3)CC1` (centres undefined), for which the max response is -3.82% (inactive).

With `CC(=O)Oc1cccc(C(=O)Nc2ccccc2NC(=O)c2cccc(OC(C)=O)c2)c1`, the max response is 4.65% (inactive).

Regarding `Cc1cc(Br)ccc1NC(=S)NC1CCCC1`, the max response is 30.4% (active).

As to `Cc1c(NC(=O)CCCOc2ccccc2)cccc1[N+](=O)[O-]`, the max response was 6.53% (inactive).

As for `CCn1c(SCC(=O)Nc2nc(C)cs2)nnc1C(C)NC(=O)c1ccccc1` (centres undefined), the max response is 1.33% (inactive).

For the molecule `COc1ccc(OCC(O)CN(C)C(=O)C(C)Oc2ccccc2)cc1` (centres undefined), the max response is -1.78% (inactive).

Regarding `Cc1cc(NC(=O)c2ccc(F)cc2)ccc1NC(=O)c1ccco1`, the max response is 9.36% (inactive).

Turning to `Cc1cc(NC(=O)Nc2ccccc2[N+](=O)[O-])no1`, the max response was 16.1% (active).

For the molecule `COc1ccccc1CNC(=O)C1CCN(S(C)(=O)=O)CC1`, the max response is -1.24% (inactive).

On to `O=C(Nc1nnc(SCc2c(Cl)cccc2Cl)s1)c1cccc([N+](=O)[O-])c1`, for which the max response was 8% (inactive).

For the molecule `COc1ccc(CCNc2nc3ccc(C)cc3n3cnnc23)cc1OC`, the max response is -4.65% (inactive).

On to `CCN1CCN(C2CCCCC2NS(=O)(=O)c2ccc(Cl)cc2)CC1` (centres undefined), for which the max response was -3.25% (inactive).

For the molecule `COc1ccccc1Oc1nc(-c2cccnc2)nc2ccccc12`, the max response is 6.84% (inactive).

Turning to `CCc1ccc(NC(=O)Cn2nnc(C(=O)NCc3ccc(OC)cc3)c2N)cc1`, the max response is -3.14% (inactive).

Consider `COc1ccc(NC(=O)CCNC(=O)Cn2cnc3sc4c(c3c2=O)CCCC4)cc1OC`, for which the max response was -3.75% (inactive).

In the case of `CN1C(=O)/C(=C\c2cc(Br)cs2)c2ccccc21`, the max response is 46.4% (active).

For the molecule `Cc1cc(C)nc(-n2nc(C)cc2NC(=O)c2ccc(F)cc2F)n1`, the max response was -3.69% (inactive).

As to `O=C(COC(=O)c1c2c(nc3ccccc13)/C(=C\c1cccs1)CCC2)Nc1ccccc1Cl`, the max response is 10.2% (inactive).

On to `CCNc1ccc(C(=O)OCC(=O)N2c3ccccc3NC(=O)C2(C)C)cc1[N+](=O)[O-]`, for which the max response is -4.72% (inactive).

Turning to `C=CCOc1ccc(/C=C2/C(=O)ON=C2C)cc1OCC`, the max response was -0.862% (inactive).

For the molecule `CCOC(=O)NN1C(=O)c2ccccc2NC1c1ccccc1O` (centres undefined), the max response was -0.209% (inactive).

For `COc1cc(NS(=O)(=O)c2ccc(NC(=S)NC(=O)c3ccccc3)cc2)nc(OC)n1`, the max response is -6% (inactive).

As to `COc1ccc(Cl)cc1-n1c(C)cc(C(=O)OCC(=O)N2CC(=O)Nc3ccccc32)c1C`, the max response is 0.969% (inactive).

In the case of `CCOC(=O)c1cn[nH]c1NC(=S)Nc1ccccc1`, the max response is 67.1% (active).

`Cc1ccc(CSCCNC(=O)CN(c2ccc(F)cc2)S(C)(=O)=O)cc1`: the max response was -2.68% (inactive).

Regarding `COc1cccc(OC)c1C(=O)Nc1c(C(=O)N2CCN(c3ccccn3)CC2)oc2ccccc12`, the max response is -0.82% (inactive).

`COc1ccc(C2C(C(=O)N3CCN(c4ccc(OC)cc4)CC3)c3ccccc3C(=O)N2C)cc1` (centres undefined): the max response is -3.17% (inactive).

Turning to `COC(=O)c1cccc(C(=O)N2CCC(CCC(=O)NCc3ccc(F)cc3)CC2)c1`, the max response was -0.695% (inactive).

Regarding `CCC(C(=O)OCC(=O)Nc1c(Cl)cc(Cl)cc1Cl)c1ccccc1` (centres undefined), the max response is 1.18% (inactive).

Regarding `CCOc1ccc(C2c3[nH]c4ccccc4c3CCN2Cc2cccn2-c2ncccn2)cc1` (centres undefined), the max response is 0.0691% (inactive).

In the case of `CCOC(=O)N1CCC(NC(=O)c2cnn3ccccc23)CC1`, the max response was -4.51% (inactive).

Take `COc1ccc(NS(=O)(=O)c2cc(NC(=O)C3CCCCC3)ccc2N2CCOCC2)cc1`: the max response was -4.24% (inactive).

In the case of `Cc1cccn2c(=O)c(C=O)c(Nc3ccc(S(N)(=O)=O)cc3)nc12`, the max response is -2.14% (inactive).

In the case of `CCOc1ccc(-c2ccc(SCC(=O)N3CCOCC3)nn2)cc1`, the max response was 23.3% (inactive).

For `COc1ccc(NC(=O)NN2CCN(C)CC2)c(OC)c1`, the max response was 0.309% (inactive).

As to `Clc1ccc(-c2cc(COc3ccccc3)no2)cc1Cl`, the max response is -2.19% (inactive).

As for `Cc1ccc(SCCSc2ncccn2)cc1`, the max response is 44.5% (active).

As to `CCN(CC)CCCNC(=O)c1cn(C)c2ccc(S(=O)(=O)N(C)C3CCCCC3)cc2c1=O`, the max response is -5.84% (inactive).

Consider `O=C(/C=C/c1ccc(Cl)cc1)NCCCn1ccnc1`, for which the max response is 13.1% (active).

In the case of `Cc1cc(C)cc(OCC(=O)NC(C)c2ccccc2)c1` (centres undefined), the max response is 4.02% (inactive).

For `O=C(CC(c1ccccc1)c1ccccc1)NCC(O)c1ccc([N+](=O)[O-])cc1` (centres undefined), the max response was -4.98% (inactive).

On to `CCC(=O)Nc1nc(C)c(C(=O)Nc2cccc(Cl)c2)s1`, for which the max response was 16.2% (active).

Regarding `CCOC(=O)CNC(=O)/C=C/c1c(Cl)cccc1Cl`, the max response was -3.14% (inactive).

As to `COc1cccc(OCCCN2CCCCCC2)c1`, the max response was 10.5% (inactive).

As to `CC(=O)c1sc(NC(=O)c2cccc3ccccc23)nc1C`, the max response is 35.9% (active).

For the molecule `CC(C)(C)c1ccc(SCCc2ccncc2)cc1`, the max response was 12.3% (active).

`Cc1ccc(Nc2nnc(SCc3ccccc3)s2)cc1`: the max response is 24.5% (active).

For the molecule `O=C(Cn1c(=O)sc2ccccc21)Nc1nc2c(s1)CCCC2`, the max response was 3.35% (inactive).

Take `O=C(Cc1c[nH]c2ccccc12)OCCOC(=O)Cc1c[nH]c2ccccc12`: the max response is -4.53% (inactive).

As for `CC[C@@H](C)[C@H](NC(=O)CCc1c(C)c2cc3c4c(oc3c(C)c2oc1=O)CCCC4)C(=O)O`, the max response was 9.7% (inactive).

For `Cc1ccc(S(=O)(=O)N(C)C)cc1NC(=O)c1n[nH]c(=O)c2ccccc12`, the max response is -4.46% (inactive).

Take `CCn1cc(CN2CCC(C(=O)Nc3cccc(-c4cccc(Cl)c4)c3)CC2)cn1`: the max response is -10.1% (inactive).

As for `Cc1ccc(Cl)c(NC(=O)CN2CCN(C=O)CC2)c1`, the max response was 5.32% (inactive).

In the case of `CCn1ccnc1CN(C)C(=O)c1cc(COc2ccc(-n3cncn3)cc2)on1`, the max response is -1.13% (inactive).

For `O=C(CSc1nc2ncccc2[nH]1)Nc1ccc2c(c1)OCCO2`, the max response was 25.8% (active).

For `CCCCCCOc1ccc(OC(=O)c2cccnc2)cc1`, the max response was 14.6% (inactive).

For `CCSc1nnc(NC(=O)c2ccc(C)cc2)s1`, the max response is 32.4% (active).

In the case of `Cc1ccn2cc(-c3nonc3C)cc2c1`, the max response is 11.7% (active).

As for `Fc1ccc(COc2cccc(-c3n[nH]c(=S)o3)c2)cc1`, the max response is 5.34% (inactive).

Regarding `C=CCOC(=O)C1=C(C)NC(C)=C(C(=O)OCC=C)C1c1cccs1`, the max response was 63.9% (active).

As for `COc1cccc(CNC(=O)CCC2CCCN(C(=O)c3ccc(F)c(Cl)c3)C2)c1` (centres undefined), the max response was 0.816% (inactive).

Consider `Cc1nn(C)cc1C(=O)NNC(=S)Nc1ccc(Cl)cc1`, for which the max response is -3.2% (inactive).

Regarding `Cc1cccc(C(=O)Nc2ccc(C(=O)/C=C/c3cccs3)cc2)c1`, the max response is 76% (active).

For `COc1ccc(C(=O)CCC(=O)Nc2ccc(Cl)cc2)cc1`, the max response was 0.287% (inactive).

In the case of `COc1ccc(NC(=O)CSCc2ccc([N+](=O)[O-])cc2)cc1OC`, the max response was -3.9% (inactive).

`O=C(CSc1nnc(Nc2ccccc2)s1)Nc1cccnc1Cl`: the max response is 2.36% (inactive).

As to `C/C(=N\NC(N)=S)c1ccncc1`, the max response was -1.83% (inactive).

Take `CNC(=O)c1[nH]cnc1C(=O)N[C@@H](CC(C)C)C(=O)OC(C)(C)C`: the max response was -1.12% (inactive).

Take `COc1ccc(-n2nnnc2-c2nc3ccccc3s2)cc1`: the max response is 40.1% (active).

In the case of `COc1ccc(/C=N/NC(=O)CNC(=O)c2ccc(S(=O)(=O)N3CCCC3)cc2)c(OC)c1`, the max response was -1.52% (inactive).

With `COc1ccccc1CNC(=O)c1ccc(CS(=O)(=O)c2ccccc2)o1`, the max response is -1.73% (inactive).

`Cc1ccc(Nc2cc(C)nc3c(C)ccc([N+](=O)[O-])c23)cc1`: the max response was 0.487% (inactive).

As for `CC1CC(C)CN(CCOc2cccc3ccccc23)C1` (centres undefined), the max response is -3.88% (inactive).

Turning to `CC(NC(=O)c1ccco1)C(=O)Nc1nc(-c2ccccn2)cs1` (centres undefined), the max response is -2.97% (inactive).

For the molecule `O=c1[nH]c(NCCO)nnc1Cc1ccc(Cl)cc1`, the max response was -3.78% (inactive).

Turning to `Cc1cccc[n+]1CC(=O)c1ccccc1`, the max response is 0.405% (inactive).

As to `C/C(=N\NS(=O)(=O)c1ccc(Br)cc1)c1cccs1`, the max response was -1.14% (inactive).

Take `CCN(CC(=O)NCc1cccs1)C(=O)c1cccc(S(=O)(=O)Nc2ccccc2OC)c1`: the max response was -1.21% (inactive).

As to `C=C(C)CSc1nnc(-c2ccc(C)cc2)n1N`, the max response is 37.8% (active).

`Cn1c(=O)c2ccccc2n(CC(=O)Nc2ccc3c(c2)OCCO3)c1=O`: the max response was -8.73% (inactive).

`O=C(Nc1ccccc1)O/N=C1/CCCc2occc21`: the max response is 19.6% (active).

Take `O=C(NCCCCc1ccccc1)C1CC(c2ccc([N+](=O)[O-])cc2)=NO1` (centres undefined): the max response is 1.79% (inactive).

Consider `Cc1nc(-c2ccc(Cl)cc2)sc1C(=O)NN`, for which the max response was 0.842% (inactive).

Consider `Cc1ccccc1NC(=O)c1cc(S(=O)(=O)Nc2cccc(C(=O)O)c2)ccc1Cl`, for which the max response was -4.93% (inactive).

Consider `CC(=O)c1cccc(NC(=O)C2CCCN(S(=O)(=O)c3cccc4nonc34)C2)c1` (centres undefined), for which the max response was -1.65% (inactive).
